Source: PubChem BioAssay
CHX counter – counter-screen hit for Shiga toxin inhibitors, cycloheximide; max response, %; cell reporter, cycloheximide protein synthesis inhibition counterscreen; AID 2314; 300,000 tested, 12% active; in the data active means max response mostly above about 13%, no sharp cut-off; inactive means mostly below about 14%; further: read at 38.3 µM for the half of the compounds with a filed dose; 0% is about no effect
Shiga toxin inh – inhibitors of Shiga toxin in Vero cells. Vero cells, Shiga toxin protein synthesis inhibition reporter. inhibition, % at 38.7 µM. 290,000 tested, 9.2% active. AID 2315; in the data active means inhibition mostly above about 28%, no sharp cut-off; inactive means mostly below about 43%; further: 0% is about no effect
Sm TGR inh – blocks Schistosoma mansoni thioredoxin glutathione reductase; purified TGR, DTNB reduction, TNB absorbance 405 nm; Potency, µM (highest dose often 114 µM), inactives show top-dose activity change, negative = inhibition, hits mostly inhibitors; 360,000 tested, 3% active; active means well fitted inhibition curve with a large enough effect; inconclusive means small, poorly fitted or top-dose-only effect; inactive means no such curve, though single readings can be large or run the other way; further: potency means the concentration at half of the fitted maximal effect; on the % scale 0 is the no-effect control and ±100 the full control effect; nearly all actives have a fitted effect of over 60% in size
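TGR 20 nM + NADPH 100 uM (dispensed conc.), cpd preinc 15 min RT; start with NADPH (500 uM addition) then DTNB (15 mM addition). Kinetic TNB absorbance, 405 nm filter. Four-parameter Hill fit across titration.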
FMDV inh – foot and mouth disease virus antiviral activity; Potency, µM (titrated, usually from 57.9 µM), without a hit: at the highest dose activity change, negative = inhibition, most hits filed as inhibitors; FMDV antiviral cell-based qHTS; 410,000 tested, 1.2% active; calls by dose curve; tested in HEK293T cells; further: read-out not given here; potency means the concentration at half of the fitted maximal effect; on the % scale 0 is the no-effect control and ±100 the full control effect; nearly all actives have a fitted effect of over 45% in size
An asterisk follows results filed as active; ? = inconclusive; / = no result given; + = active, no number; [ ] = remark or other dose. Shown are actives, neighbours in structure and some others; about 12% of the full set was active somewhere.

SMILES	CHX counter	Shiga toxin inh	Sm TGR inh	FMDV inh
CCSc1nnc2c(n1)OC(C)(C)Nc1ccccc1-2	34*	65*	5%	/
COC1=C(Nc2ccc(OC)cc2)C(=O)C(OC)=C(Nc2ccc(OC)cc2)C1=O	/	/	/	-22%
O=C(Cc1cccs1)NCc1cccc(F)c1	27	41*	2%	17%
COc1ccc(CN2C(=O)C(NC(=O)c3ccc(C)cc3)(C(F)(F)F)N=C2c2ccccc2)cc1 (stereo not drawn)	/	/	-2%	-23%
CCOC(=O)N1CCC(NC(=O)c2ccc3c(c2)N(Cc2ccc(F)cc2)C(=O)c2ccccc2S3=O)CC1 (stereo not drawn)	/	/	-11%	-20%
COc1cc(OC)c(OC)cc1/C=N/Nc1nc2ccccc2[nH]1	-2	-2	12%	-8%
CCN(C(=S)Nc1cc(S(=O)(=O)N2CCOCC2)ccc1Cl)c1cccc2ccccc12	18	35	-14%	-9%
O=c1c2ccccc2n2c(-c3ccc(Cl)cc3)nnc2n1CCc1ccccc1	/	/	1%	-6%
CC(=O)[C@@]1(O)CCC2C3C=CC4=CC(=O)CC[C@]4(C)C3CC[C@@]21C (stereo partly drawn)	/	/	-19%	-21%
CCOC(=O)N=Nc1c(O)n(Cc2ccccc2)c2ccccc12	29*	46*	8%	13%
C/C(=N/Nc1ccc([N+](=O)[O-])cc1)c1ccc(C)cc1C	42*	94*	-2%	16%
COc1ccccc1NC(=O)C/C(C)=N/NC(=O)c1ccccn1	33*	63*	3%	41%
CCC1CCCCN1C(=O)CSc1nnc(-c2ccc3c(c2)OCCO3)o1 (stereo not drawn)	27*	28	-1%	-22%
CN(C)c1ccc(/C=C/c2nc3ccccc3s2)cc1	-4	12	10%	5µM*
Cc1nnc(N(C)C(=O)c2ccccn2)s1	-3	-16	-1%	-7%
Cc1ccc(C)c(N2CCN(C(=O)CCn3c(=O)c4cccn4c4cccnc43)CC2)c1	/	/	2%	?
Cc1cc(C)c(NC(=O)Nc2ccc3snnc3c2)c(C)c1	/	/	2%	0%
CNC(=O)CCc1nc(-c2ccc(C(C)(C)C)cc2)no1	41*	57	-2%	6%
O=C(/C=C/c1cc(Br)ccc1F)Nc1cccnc1	26*	39*	20%	12%
Cc1cc(C)nc(SCC(=O)Nc2ccc(Br)cn2)n1	-2	-13	8%	-18%
CCOC(=O)C1=C(C)NC(=S)NC1c1ccc(-c2ccc(Cl)cc2)o1 (stereo not drawn)	1	17	22µM*	?
O=C(CSc1cn(CCNC(=O)c2cccs2)c2ccccc12)NC1CCCCC1	1	12	-2%	-29%
CC(C)c1ccc2c(c1)C(c1ccc(N3CCOCC3)cc1)=NNC(c1cccs1)=N2	45*	54	-1%	59%
COc1ccccc1C(=O)NC(=S)Nc1ccc(Cc2ccncc2)cc1	20*	42*	-34%	-16%
CCN(CC)c1ccc(C(=C2C=CC(=[N+](CC)Cc3cccc(S(=O)(=O)[O-])c3)C=C2)c2ccc(N(CC)Cc3cccc(S(=O)(=O)O)c3)cc2)cc1	-4	-12	/	/
SMILES	CHX counter	Shiga toxin inh	Sm TGR inh	FMDV inh
Cc1cc(SCCOc2ccccc2)nc(N)n1	28*	80*	-19%	31%
CC(=O)C1=C(C)OC(N)=C(C#N)C1c1cccc2ccccc12 (stereo not drawn)	-3	2	11µM*	-25%
CCN(CC)c1ccc2cc(-c3nnc(-c4ccncc4)o3)c(=O)oc2c1	28	+	-25%	13%
COc1ccc(OCc2cc(C(=O)N(C)Cc3nccn3C)no2)c2ccccc12	7	22	-7%	25%
COc1ccc(CC(=O)NC(C)c2nnc(SCC(=O)c3ccc(Br)cc3)n2C)cc1 (stereo not drawn)	26	-17	-2%	?
Clc1cccc(Cc2c(-c3ccco3)nc3ccc(Cl)cn23)c1	/	/	/	40µM*
COc1cccc(-c2nc(-c3ccccc3)no2)c1	37*	63*	1%	3%
Cn1cc(-c2nc3cnc(N4CCOCC4)nc3n(CCC#N)c2=O)c2ccccc21	/	/	/	-17%
COc1ccc(-n2ncc3c(NCc4ccc5c(c4)OCO5)ncnc32)cc1	25*	27*	7%	56%
COc1ccccc1N1CCN(S(=O)(=O)c2ccc(-c3cc(C(F)(F)F)on3)s2)CC1	/	/	31%	0.89µM*
C=CCc1ccc(OCc2ccc(C(=O)OC)o2)c(OC)c1	63*	87*	-3%	0%
COc1cccc(-c2nn(-c3ccccc3)cc2CNC(C)Cn2cncn2)c1 (stereo not drawn)	34*	111*	24%	29%
CC(C)(C)c1ccc(C(=O)NCC(=O)OCC(=O)Nc2ccc3c(c2)OCCO3)cc1	12*	16	-21%	0%
COCCN(C(=O)Cc1cccs1)C(C(=O)NC1CCCC1)c1cc(OC)c(OC)c(OC)c1 (stereo not drawn)	49*	111*	9%	-15%
COc1ccccc1N1CCN(C(=O)c2cc3c(=O)n(C)c4ccccc4c3s2)CC1	/	/	-7%	-7%
CCOCCc1nn2c(=O)cc(COC(=O)CNC(=O)c3ccc(F)cc3)nc2s1	/	/	3%	-22%
Cc1ccc2c(CNCCc3ccco3)c(C(=O)O)n(Cc3ccc(F)cc3)c2c1	/	/	40µM*	-17%
O=C(CSc1nnc(CNC(=O)c2c(F)cccc2Cl)o1)Nc1cccc(F)c1	/	/	-1%	-13%
Cc1cc(NC(=O)c2ccccc2Cl)no1	54*	+	10%	50%
Cn1ccc(C(=O)N/N=C/c2ccncc2)n1	32*	28*	1%	8%
COc1ccccc1C(=O)COC(=O)COc1cccc2c1OC(C)(C)C2	52*	85*	12%	0%
COc1ccc(C(=O)CCc2ccccc2)cc1	43*	117*	4%	52%
CCS(=O)(=O)N1Cc2ccccc2CC1C(=O)Nc1ccc(C)cc1 (stereo not drawn)	13	49	1%	-11%
O=C(Nc1ccc(Br)cc1)N1CCC(CN2CCCC2)CC1	/	/	-27%	7%
N#Cc1nc(-c2ccccc2)oc1NCCCn1ccnc1	16*	70	-4%[57.1 µM]	23%
SMILES	CHX counter	Shiga toxin inh	Sm TGR inh	FMDV inh
CCCN1CCCc2ccccc21	1	-8	?	-11%
CCc1c(C)sc(NC(=O)C2CCCO2)c1C#N (stereo not drawn)	17*	19	1%	21%
COc1ccc(S(=O)(=O)Nc2cccc(-c3ccc(N4CCC(C)CC4)nn3)c2)cc1OC	/	/	1%	?
CC1CCCC(C)N1/N=C/c1ccc(C#N)cc1 (stereo not drawn)	26*	58	14%	1%
COc1cc(/C=N/NC(N)=O)ccc1OC(=O)c1cccs1	-2	-31	-1%	-9%
COC(=O)N1[C@H](Cc2ccccc2)C=C[C@]1(C)C(=O)NCc1ccccn1	0	-5	-25%	2%
